Screening data deposited in PubChem BioAssay by several laboratories.
CYP2C9 inh = human CYP2C9 inhibition | CYP2C9 Supersomes, luciferin-H conversion, luminescence | 96,000 compounds, 20% hits | inhibition, % at 5 µM | P11712;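 active = blocking of liver enzyme CYP2C9 beyond about 50% at 5 µM, limit read from the data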
Target sequence (P11712 whole entry, looked up): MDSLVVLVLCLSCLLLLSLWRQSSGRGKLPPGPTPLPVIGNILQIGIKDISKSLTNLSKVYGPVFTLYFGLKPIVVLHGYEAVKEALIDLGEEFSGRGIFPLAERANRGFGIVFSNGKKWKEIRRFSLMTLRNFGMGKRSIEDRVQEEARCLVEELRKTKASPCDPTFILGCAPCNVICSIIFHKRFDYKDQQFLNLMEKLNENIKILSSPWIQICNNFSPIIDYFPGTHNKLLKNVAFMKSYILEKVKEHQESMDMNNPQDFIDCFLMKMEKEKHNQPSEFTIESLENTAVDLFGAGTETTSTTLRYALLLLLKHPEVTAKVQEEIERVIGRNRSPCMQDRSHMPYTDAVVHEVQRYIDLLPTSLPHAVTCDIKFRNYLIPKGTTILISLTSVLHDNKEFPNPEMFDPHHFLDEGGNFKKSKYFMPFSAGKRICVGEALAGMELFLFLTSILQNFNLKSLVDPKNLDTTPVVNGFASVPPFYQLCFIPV
PostGolgi ctrl = inhibits growth of the yeast control strain | efflux-deficient yeast background strain, growth absorbance A615, 16 h | inhibition, % at 10 µM | 98,000 compounds, 5% hits | AID 738
CYP2C9 act = CYP2C9 (human) activation; P11712; AID 1024; activation factor at 5 µM; recombinant CYP2C9, luciferin-H conversion, luminescence; active compounds read high; factor 1 = untreated enzyme, 0 = blocked; 96,000 compounds, 1.4% hits;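 active = activation factor of 2 or more for CYP2C9 at a 5 µM dose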;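 also: 0 = sulfaphenazole-blocked wells and 1 = vehicle-only wells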
CYP2C19 activ = activators of human cytochrome P450 2C19; recombinant CYP2C19, luciferin-H EGE luminescence; active compounds read high; 0 = fully inhibited enzyme, 1 = untreated enzyme; activation factor at 5 µM; AID 1025; 96,000 tested, under 10 active;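 active = activation factor of at least 2 at 5 µM in the primary screen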;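 also: 0 = wells with 2.5 mM tranylcypromine and 1 = vehicle-only wells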
CYP2C19 inh = inhibitors of human CYP2C19. 96,000 compounds, 21% hits. AID 778. P33261. CYP2C19 Supersomes, luciferin-H EGE luminescence, 30 min. inhibition, % at 5 µM;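 active = CYP2C19 inhibition above a set limit at 5 µM in the primary screen, cut at about 50% in these data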;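 also: plate controls were negative control wells for no effect and 2.5 mM tranylcypromine positive control for full effect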
PostGolgi yeast = growth inhibition of a yeast mutant, post-Golgi transport screen | post-Golgi transport phenotypic cell assay | inhibition, % at 10 µM | 98,000 compounds, 0.9% hits | AID 739;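 also: yeast cells grown in 1536-well plates; yeast grown about 18 h at 30C before absorbance read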
The depositor's hits bear a star; . = not tested or not shown. Hits are enriched below; roughly 32% of the tested compounds scored in any of these assays. Rule as the data show it, unless noted: active = inhibition above about 30%; inactive = the rest.

SMILES	CYP2C9 inh	PostGolgi ctrl	CYP2C9 act	CYP2C19 activ	CYP2C19 inh	PostGolgi yeast
CCOC(=O)c1c(NC(=O)c2c(-c3ccccc3)noc2C)sc(C)c1-c1ccccc1	40.9	3.0	0.6	0.9	8.9	-3.1
NC(=O)CNC(=O)[C@@H]1CC2(CC(c3ccccc3)=NO2)CN1C(=O)c1ccc(Br)cc1 (stereo partly drawn)	10.4	5.4	0.9	1	1.6	-11.1
Cc1ccc(S(=O)(=O)c2cc3c(=O)n4ccccc4nc3n(C)c2=N)cc1	-16.3	32.4*	1.2	0.9	10.8	1.9
C=CCn1c(SCc2csc(C)n2)nc2sc3c(c2c1=O)CCCC3	50.4*	8.2	0.5	0.8	20.8	-12.1
Cc1cc(C)n(CCOc2nonc2N)n1	-17.2	-6.7	1.2	1	-4.6	4.3
O=C(NC(Nc1cc(C(F)(F)F)ccc1Cl)C(=O)c1ccccc1)c1ccccc1 (stereo not drawn)	-4.8	-3.2	1	0.9	6.8	-3.6
COc1ccccc1OCc1ccc(C(=O)NC(C)(C)C)o1	5.9	7.4	0.9	0.8	15.6	-2.6
COc1cc2c(C(=O)NCc3ccc(C)o3)cn(CC(C)C)c(=O)c2cc1OC	10.6	-1.1	0.9	0.9	7.9	7.3
CC(C)CC(c1nnnn1C(C)C)N1CCN(c2ccccc2)CC1 (stereo not drawn)	67.5*	61.0*	0.3	0.8	22.1	-6.8
CCC(C)(C(=O)NC1CCCCC1)N(C(=O)CNC(C)=O)c1c(C)n(C)n(-c2ccccc2)c1=O (stereo not drawn)	-24.4	6.8	1.2	1.1	-10.8	21.7
COc1cccc2c(=O)n(CC(=O)Nc3cccc(F)c3)ccc12	16.8	25.7	0.8	0.6	40.7	-7.5
CCCS(=O)(=O)NCCc1cc2ccc(OC)cc2[nH]c1=O	-7.1	0.1	1.1	1.1	-6.6	0.8
Cc1ccccc1N1C(=O)CC(Sc2nnc(-c3ccccc3)o2)C1=O (stereo not drawn)	35.7	11.3	0.6	0.6	41.0	-4.2
CCOC(=O)c1[nH]c(C)c(C(=O)OCC(=O)N(CC)C2CCS(=O)(=O)C2)c1C (stereo not drawn)	27.9	1.9	0.7	1.2	-19.9	6.1
NC(=O)Cn1nnc(-c2ccccc2NC(=O)c2cnccn2)n1	8.9	10.4	0.9	1.1	-10.9	-4.0
COC(=O)c1ccc(Cl)c(NC(=O)CSc2ncn[nH]2)c1	40.9	30.7*	0.6	0.3	74.3*	-2.6
Cn1c(Cn2nnc(-c3ccccc3)n2)nnc1SCc1ccccc1Cl	64.2*	16.5	0.4	1.1	-9.5	-0.2
Cc1nn(C(C)(C)C)c(OC(=O)C2CCCC2)c1S(=O)(=O)c1ccccc1	48.9	26.8	0.5	1	-4.2	3.1
CN(c1ccc(OCC(=O)N2CCC(C(N)=O)CC2)cc1)S(=O)(=O)c1cccs1	4.8	-0.9	1	1	-2.8	2.7
CC1CN(S(=O)(=O)c2cccc(-c3cn4ccccc4n3)c2)CC(C)O1 (stereo not drawn)	7.9	5.4	0.9	0.9	12.7	6.5
CC(NC(=O)CCOc1ccccc1)c1ccccc1 (stereo not drawn)	27.5	20.1	0.7	0.1	94.9*	-1.1
CN(CC(=O)N1CCc2ccccc21)S(=O)(=O)c1cccs1	-199.4	5.0	3*	0.1	89.1*	0.8
C=CCn1c(SCC2=C(C(=O)OCC)C(C)NC(=O)N2)nnc1C1CCCCC1 (stereo not drawn)	-9.2	16.0	1.1	0.9	13.0	4.3
CCc1ccc(C(=O)CN(C#N)c2nc(C)cc(C)n2)cc1	-71.4	7.0	1.7	0.7	26.9	-5.7
Cc1nn(CC(=O)Nc2cccnc2N2CCOCC2)c(=O)c2ccccc12	24.8	.	0.8	0.9	5.3	.
SMILES	CYP2C9 inh	PostGolgi ctrl	CYP2C9 act	CYP2C19 activ	CYP2C19 inh	PostGolgi yeast
O=C(Oc1ccccc1C(=O)N1CCOCC1)c1cccc(Br)c1	-0.3	-8.9	1	1.1	-6.0	-6.3
O=C(COc1ncnc2ccc(Br)cc12)N1CCOCC1	37.3	0.9	0.6	0.8	22.3	-4.8
Cc1ccc(NC(=O)c2cccc(N3C(=O)CCC3=O)c2)nc1	-1.4	5.2	1	1.2	-23.5	3.4
COc1ccc(C2OC34CCCCC3C(C#N)(C#N)C2(C#N)C(=N)O4)cc1 (stereo not drawn)	10.0	2.9	0.9	0.8	16.2	1.6
Cc1ccc(Nc2nc(N)nc(CSc3nc4ccccc4s3)n2)cc1	-22.6	51.4*	1.2	0.7	34.1	1.8
Cc1ccc(NC(=O)N/C=C/c2ccco2)c(C)c1	61.0*	7.6	0.4	0.2	76.4*	-7.5
COc1ccc(Cn2cnc3c([N+](=O)[O-])c(C)c(C)cc32)cc1	59.1*	11.5	0.4	0.5	53.2*	-0.7
O=C(COc1ccc(Br)cc1)N1CCN(c2ccccc2)CC1	36.7	10.3	0.6	0.3	70.6*	2.5
CCn1c(COc2ccccc2)nnc1SCC(=O)Nc1cc(OC)ccc1OC	-73.8	-3.7	1.7	0.7	27.9	13.0
Cc1ccc(NC(=S)NC(NC(=O)C(C)(C)C)C(Cl)(Cl)Cl)c(C)c1 (stereo not drawn)	90.4*	-2.9	0.1	0.6	40.2	2.5
CCCCCn1c(N)c(C#N)c2nc3ccccc3nc21	21.9	9.7	0.8	0.4	61.9*	5.2
COc1ccccc1NC(=O)CSc1nnc(C2CCCCC2)o1	44.0	-5.5	0.6	0.4	55.5*	-0.6
COc1cc(C(=O)Nc2ccc(NC(=O)c3ccco3)nc2)cc(OC)c1OC	19.8	5.5	0.8	0.9	9.7	7.8
C1=CC2CC1CC2CN1CCN(Cc2ccccc2)CC1 (stereo not drawn)	-7.9	4.0	1.1	0.5	52.6*	-0.2
C=CCNC(=O)C1CCN(c2c([N+](=O)[O-])cc(C(F)(F)F)cc2[N+](=O)[O-])CC1	21.7	-3.1	0.8	0.9	14.3	14.1
CCCN(CCC)C(=O)c1ccc2c(c1)N(Cc1ccccc1)C(=O)CS2=O (stereo not drawn)	86.1*	17.0	0.1	1.1	-7.2	4.0
O=C(CSc1nnc2scc(-c3ccccc3)n12)NCc1ccc2c(c1)OCO2	12.5	-11.9	0.9	0.3	67.9*	7.0
CC(C)(C)OC(=O)N1CC(O)CC1C(=O)OCC(=O)c1ccc(Cl)cc1 (stereo not drawn)	21.9	16.8	0.8	0.5	54.8*	2.8
O=C(COc1ccc(-c2nnco2)cc1)N1CCN(S(=O)(=O)c2ccccc2)CC1	67.0*	-6.5	0.3	0.2	84.0*	2.4
CCN(CC)c1nc(C)c(C(C)=O)cc1C#N	17.4	-1.1	0.8	0.5	53.5*	14.3
NC1=NC2(CCCCCC2)n2c(nc3ccccc32)N1	5.1	-4.8	0.9	1	-0.3	4.0
COc1ccc(S(=O)(=O)N(C)CC(=O)N2CCCCC2)cc1Cl	-67.5	2.5	1.7	0.5	48.2	-1.6
CCn1c(SCC(=O)c2cc(OC)ccc2OC)nnc1C(C)C	40.6	-3.9	0.6	0	98.7*	1.4
